{"source": "PubChem BioAssay (NCI)", "note": "The panel holds about 83,000 compounds, 20% with a hit somewhere; the sample as a whole holds those more often.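 Cell lines were cultured in 96-well plates, exposed to a single compound concentration, and assessed for percent growth 48 hours later.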 Active and inactive are the calls of the source. How the source made its calls: active means growth percent below 10; inactive means the rest."}
{"test_system": "MOLT-4 leukemia", "experiment": "NCI-60 one-dose screen, 48 h (100 = growth as untreated, 0 = no growth, -100 = all killed)", "settings": "10 µM unless noted"}
{"smiles": "Cc1cccc(-n2c(C)nc3ccc(NC(=O)NCCCl)cc3c2=O)c1", "growth": "105% (inactive)"}
{"smiles": "COc1c(NC[C@H]2OC(O)[C@H](O)[C@@H](O)[C@@H]2O)c(=O)c1=O", "note": "(some centres undefined)", "growth": "102% (inactive)"}
{"smiles": "COc1ccc(-c2nnc(COc3ccc(NS(=O)(=O)c4ccc(OC)cc4)cc3F)o2)cc1", "growth": "60% (inactive)"}
{"smiles": "CCCOC(=O)C1(O)CCCC1", "growth": "93.1% (inactive)"}
{"smiles": "Nc1c(C(=O)Nc2ccccc2)sc2nc3c(cc12)CN(Cc1ccccc1)CC3", "growth": "92.3% (inactive)"}
{"smiles": "COc1cc(OC)cc(-c2n[nH]nc2-c2ccc3c(c2)OCO3)c1", "growth": "31.3% (inactive)"}
{"smiles": "Cc1ccc(Oc2nc3ccccc3cc2-c2nnc(Cn3c(COc4ccccc4)nc4ccccc43)o2)cc1", "growth": "-13.8% (active)"}
{"smiles": "COc1cc(C(=O)/C=C/c2cc(C(=O)c3cc(OC)c(OC)c(OC)c3)ccc2OC)ccc1N", "growth": "4.31% (active)"}
{"test_system": "SR leukemia", "experiment": "NCI-60 one-dose screen, 48 h (100 = growth as untreated, 0 = no growth, -100 = all killed)", "settings": "10 µM unless noted"}
{"smiles": "COc1ccc(C2SCC(=O)N2NC(=O)c2ccc(NC(=O)c3ccccn3)cc2)cc1OC", "note": "(centres undefined)", "growth": "90.9% (inactive)"}
{"smiles": "O=C(O)c1cn(C2CC2)c2cc(N3CCN(S(=O)(=O)c4ccc(Cl)c(Cl)c4)CC3)c(F)cc2c1=O", "growth": "-25.1% (active)"}
{"smiles": "COc1ccc(/C=C/C(=O)c2ccc(B(O)O)cc2)cc1O", "growth": "19.6% (inactive)"}
{"smiles": "O=C(Nc1ccc(OCc2nnc(-c3ccc(Cl)cc3)o2)c(F)c1)Nc1ccc(Cl)c(Cl)c1", "growth": "21.4% (inactive)"}
{"smiles": "Cc1cc(C)c(NC(=O)c2sc3nc4c(cc3c2N)CN(Cc2ccccc2)CC4)c(C)c1", "growth": "10.1% (inactive)"}
{"smiles": "COc1cc(NCCN=C(N)NC(N)=NC(C)C)c2ncccc2c1", "growth": "74.8% (inactive)"}
{"smiles": "COc1cccc(/C=C2\\SC(N3CCN(c4ccccn4)CC3)=NC2=O)c1", "growth": "89.7% (inactive)"}
{"smiles": "CC(C)C[C@H](NC(=O)[C@@H](Cc1ccccc1)n1ccc(Nc2ccccc2)cc1=O)B(O)O", "growth": "21% (inactive)"}
{"smiles": "O=S(=O)(NCCCNc1nccc(-c2c(-c3ccccc3)nc3sccn23)n1)c1ccc(F)cc1", "growth": "34.6% (inactive)"}
{"smiles": "Nc1c(C(=O)Nc2ccccc2)sc2nc3c(cc12)CCCCC3", "growth": "17% (inactive)"}
{"smiles": "Cc1cc(Nc2nc(C(=O)Nc3ccccc3)nc3ccccc23)n[nH]1", "growth": "33% (inactive)"}
{"smiles": "CCCCCCCCCCCCCCCCC(Br)C(=O)O", "note": "(centres undefined)", "growth": "105% (inactive)"}
{"smiles": "COc1ccc(/C=C2\\C(=O)N(C(=O)c3csc(NC(C)=O)n3)N=C2C)cc1", "growth": "82.2% (inactive)"}
{"smiles": "CC[C@]1(O)C[C@@H]2CN(Cc3c([nH]c4ccccc34)[C@@](C(=O)OC)(c3cc4c(cc3OC)N(C)[C@H]3[C@@](O)(C(=O)OC)[C@H](OC(C)=O)[C@]5(CC)[C@@H]6C[C@@H]6CN6CC[C@]43[C@@H]65)C2)C1", "growth": "2.3% (active)"}
{"smiles": "CN=S(=O)(NC(=O)c1ccc(Cl)cc1Cl)c1ccc(Br)s1", "note": "(centres undefined)", "growth": "94.3% (inactive)"}
{"smiles": "COc1cc(OC)c(C(=O)/C=C/c2cccc(C#N)c2)c(OC)c1", "growth": "3.17% (active)"}
{"smiles": "COc1ccc(C2CC(c3cccs3)=NN2c2ccc(S(=O)(=O)NC(=O)Nc3ccc(C)cc3)cc2)cc1", "note": "(centres undefined)", "growth": "84.7% (inactive)"}
{"smiles": "O=S(=O)(NCCNc1nccc(-c2c(-c3ccccc3)nc3sccn23)n1)c1ccc(O)cc1", "growth": "18.2% (inactive)"}
{"smiles": "O=c1[nH]c2ccccc2cc1-c1nnc(Cc2ccccc2)o1", "growth": "31.6% (inactive)"}
{"smiles": "CCCCCCC[C@@H](O)CC(=O)N[C@H](CCCCN)C(=O)N[C@H](Cc1c[nH]c2ccccc12)C(=O)NC(CCCCN)C(=O)N[C@H](CC(C)C)C(=O)N[C@H](Cc1ccccc1)C(=O)N[C@H](CCCCN)C(=O)N[C@H](CCCCN)C(=O)N[C@H](CC(C)C)C(=O)N1CCCC1C(=O)N[C@H](CCCCN)C(=O)N[C@H](Cc1ccccc1)C(=O)N[C@H](CC(C)C)C(=O)N[C@H](Cc1c[nH]cn1)C(=O)N[C@H](CC(C)C)C(=O)N[C@H](C)C(=O)N[C@H](CCCCN)C(=O)N[C@H](CCCCN)C(=O)N[C@H](Cc1ccccc1)C(=O)O", "note": "(some centres undefined)", "growth": "-13.1% (active)"}
{"smiles": "Oc1ccc(Cl)cc1-c1cc(-c2ccc(Cl)cc2)n[nH]1", "growth": "41.6% (inactive)"}
{"smiles": "COc1c(NC[C@H]2OC(O)[C@H](O)[C@@H](O)[C@@H]2O)c(=O)c1=O", "note": "(some centres undefined)", "growth": "119% (inactive)"}
{"smiles": "COc1ccc(-c2nnc(COc3ccc(NS(=O)(=O)c4ccc(OC)cc4)cc3F)o2)cc1", "growth": "50.6% (inactive)"}
{"smiles": "Nc1c(C(=O)Nc2ccccc2)sc2nc3c(cc12)CN(Cc1ccccc1)CC3", "growth": "55.6% (inactive)"}
{"smiles": "Cc1ccc(Oc2nc3ccccc3cc2-c2nnc(Cn3c(COc4ccccc4)nc4ccccc43)o2)cc1", "growth": "-7.62% (active)"}
{"smiles": "COc1cc(C(=O)/C=C/c2cc(C(=O)c3cc(OC)c(OC)c(OC)c3)ccc2OC)ccc1N", "growth": "-7.95% (active)"}
